Source: PubChem BioAssay (NCATS)
Values joined by “and” are separate entries in the source; they are usually repeats but may differ in a detail not shown here. Equal values may be shown once. Results filed as inconclusive are left out. Active and inactive are the calls of the source. Unless noted, no rule for the calls is given here. Non-standard residues stand in square brackets, D forms with d. Residues, ends and D or L forms follow the SMILES beside them. *: point of attachment. Sta = CC(C)C[C@H](N)[C@@H](O)CC(=O)O; Isovaleryl = CC(C)CC(=O)*

Legend:
[1] = qHTS profiling of the MIPE4 collection as inhibitors of Plasmodium falciparum (3D7) proliferation (AID 743344);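 also: scaled between DMSO vehicle wells and 0.29 µM artemisinin as full inhibition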; conditions: P. falciparum 3D7 in erythrocytes, SYBR Green DNA fluorescence, 72 h; at 28.5 µM unless noted
Outline: (§1)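 Parasite DNA was quantified by SYBR Green I fluorescence (ex 485, em 535 nm) after overnight lysis in saponin/Triton buffer at room temperature. Cultures at 0.3% parasitemia and 2.5% hematocrit were first exposed to compound for 72 h at 37 C; signals were normalised to artemisinin (0.29 uM) and vehicle wells.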

[2] = qHTS profiling of the MIPE4 collection as inhibitors of Plasmodium falciparum (DD2) proliferation (AID 743345); conditions: P. falciparum Dd2 in erythrocytes, SYBR Green DNA, 72 h; at 28.5 µM unless noted
Outline: as §1

[3] = qHTS profiling of the MIPE4 collection as inhibitors of Plasmodium falciparum (DD2) proliferation (Rep 2) (AID 743346); conditions: P. falciparum Dd2 in erythrocytes, SYBR Green DNA, 72 h; at 28.5 µM unless noted
Outline: as §1

[4] = qHTS assay for cell viability of HEK293 cells (AID 743288; active = well fitted curve in the direction sought with a large enough effect; an effect the other way counts as inactive or inconclusive; also: % is scaled to controls: 0 for no effect and ±100 for the full control effect; nearly all actives have a fitted effect of over 50% in size); conditions: ATP luminescence (CellTiter-Glo), 18 h; max response: stronger effect = lower value
Outline: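 After 18 h compound exposure at 37 C, parental HEK293 cells (2,000/well) are lysed with CellTiter-Glo and luminescence is read following 30 min at room temperature.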

[5] = qHTS assay for cell viability of the p53RE-bla HCT-116 cell line (AID 743292; active = well fitted curve in the direction sought with a large enough effect; an effect the other way counts as inactive or inconclusive; also: % is scaled to controls: 0 for no effect and ±100 for the full control effect; nearly all actives have a fitted effect of over 55% in size); conditions: p53RE-bla HCT-116 viability, ATP luminescence, 16 h; series mostly up to 95 µM
Outline: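 In this qHTS counter-screen, metabolically competent p53RE-bla HCT-116 cells were counted via their ATP content. Compounds were applied for 16 h at 37 C and luciferase-coupled luminescence was measured.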

[6] = qHTS profiling for inhibitors of Plasmodium falciparum (HB3) proliferation (AID 743324; active = well fitted curve in the direction sought with a large enough effect; an effect the other way counts as inactive or inconclusive;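 also: 100% = DMSO vehicle wells and 0% = artemisinin-treated control wells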); conditions: Plasmodium falciparum HB3 blood-stage proliferation; at 28.7 µM (top of the series) unless noted
Outline: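 SYBR Green fluorescence (485 ex/535 em) of lysed cultures, incubated overnight at room temperature in the dark, quantifies parasite DNA. Infected erythrocytes at 0.3% parasitemia and 2.5% hematocrit were exposed 72 h; values normalized to DMSO and 0.29 uM artemisinin controls.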

[7] = qHTS Assay for Identifying Gametocytocidal Compounds (AID 743244; active = well fitted curve in the direction sought with a large enough effect; an effect the other way counts as inactive or inconclusive; also: potency is read from the fitted curve at half-maximal effect;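 as to max response: % is scaled to controls: 0 for no effect and ±100 for the full control effect; actives lower the fluorescent signal which means gametocytes are killed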); conditions: P. falciparum 3D7 stage III-V gametocytes, alamarBlue, 72 h; max response: stronger effect = lower value
Outline: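 In this qHTS viability screen, late-stage 3D7 gametocytes are incubated with compound for 72 h, then with alamarBlue for 24 h; reduced resorufin fluorescence marks killing.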

Compound `Clc1ccc2c(N3CCN(CCCN4CCN(c5ccnc6cc(Cl)ccc56)CC4)CC3)ccnc2c1` has a parasite growth, % of DMSO control [1] of 18.8% [at 9.64 µM], a parasite growth remaining, % of DMSO control (lower = more inhibition) [2] of 9.96% [at 9.64 µM] and a parasite growth, % of control (lower = inhibition) [3] of 21.1% [at 9.64 µM].

`O=C(CS(=O)Cc1ccco1)NCC=CCOc1cc(CN2CCCCC2)ccn1` (centres undefined) showed a parasite growth, % of DMSO control [1] of 78%, a parasite growth remaining, % of DMSO control (lower = more inhibition) [2] of 95.7% and a parasite growth, % of control (lower = inhibition) [3] of 53.3%.

In the case of `CC(=O)Nc1ccc(O)cc1`, the max response [4] is reported as -9.69% (inactive) and -0.289% (inactive) and the Potency [5] is reported as “inactive”.

For `Cc1cc(C2CCCCC2)n(O)c(=O)c1`, the remaining proliferation (% of control), lower = more inhibition [6] was -0.0898%, the parasite growth, % of DMSO control [1] was 6.27% and the parasite growth remaining, % of DMSO control (lower = more inhibition) [2] was 7.36%. The parasite growth, % of control (lower = inhibition) [3] was 17.5%.

`CC(C)CC(=O)N[C@H](C(=O)N[C@H](C(=O)N[C@@H](CC(C)C)[C@@H](O)CC(=O)N[C@@H](C)C(=O)N[C@@H](CC(C)C)[C@@H](O)CC(=O)O)C(C)C)C(C)C` (Isovaleryl-VV[Sta]A[Sta]-OH) showed a parasite growth, % of DMSO control [1] of 59.4%, a parasite growth remaining, % of DMSO control (lower = more inhibition) [2] of 99.1% and a parasite growth, % of control (lower = inhibition) [3] of 58.8%.

`Clc1ccc(C(Cn2ccnc2)OCc2c(Cl)cccc2Cl)c(Cl)c1` (centres undefined) showed a parasite growth, % of DMSO control [1] of 4.82%, a parasite growth remaining, % of DMSO control (lower = more inhibition) [2] of 9.61% and a parasite growth, % of control (lower = inhibition) [3] of 14.8%.

In the case of `C[C@]12CCC(=O)C=C1CC[C@@H]1[C@H]2[C@@H](O)C[C@@]2(C)[C@H]1CC[C@]2(O)C(=O)CO`, the parasite growth, % of DMSO control [1] is reported as 76.9%, the parasite growth remaining, % of DMSO control (lower = more inhibition) [2] is reported as 93.1% and the parasite growth, % of control (lower = inhibition) [3] is reported as 74.9%.

For `COC(=O)C1=C(C)NC(C)=C(C(=O)OCCCN2CCC(c3ccccc3)(c3ccccc3)CC2)C1c1cccc([N+](=O)[O-])c1` (centres undefined), the Potency [7] was 10 µM (active), the parasite growth, % of DMSO control [1] was 114% and the parasite growth remaining, % of DMSO control (lower = more inhibition) [2] was 107%. The parasite growth, % of control (lower = inhibition) [3] was 86.6%.

Compound `CCCCCCCCOc1ccccc1C(=O)Nc1ccc(C(=O)OCC[N+](C)(CC)CC)cc1` has a parasite growth, % of DMSO control [1] of 9.2%, a parasite growth remaining, % of DMSO control (lower = more inhibition) [2] of 5.8% and a parasite growth, % of control (lower = inhibition) [3] of 26.3%.

For `Cc1nc(-c2ccc(OCC(C)C)c(C#N)c2)sc1C(=O)O`, the max response [7] was 55.3% (inactive), the parasite growth, % of DMSO control [1] was 64.2% and the parasite growth remaining, % of DMSO control (lower = more inhibition) [2] was 91.7%. It also gave a parasite growth, % of control (lower = inhibition) [3] of 43.1%.

In the case of `CC1(C)CCC(C)(C)c2cc(NC(=O)c3ccc(C(=O)O)cc3)ccc21`, the max response [7] is reported as 7.33% (inactive), the parasite growth, % of DMSO control [1] is reported as 23.1% and the parasite growth remaining, % of DMSO control (lower = more inhibition) [2] is reported as 86.1%. It also gave a parasite growth, % of control (lower = inhibition) [3] of 27%.

`Cc1cc(Cl)ccc1OCCCC(=O)NO` showed a parasite growth, % of DMSO control [1] of 34.3%, a parasite growth remaining, % of DMSO control (lower = more inhibition) [2] of 72.9% and a parasite growth, % of control (lower = inhibition) [3] of 42.1%.

For `CCCCCCCCCCCCCCCCCCCCCCO`, the max response [7] was 23% (inactive), the parasite growth, % of DMSO control [1] was 94.9% and the parasite growth remaining, % of DMSO control (lower = more inhibition) [2] was 124%. The parasite growth, % of control (lower = inhibition) [3] was 137%.

With `COc1cc2c(N3CCN(C(=O)Nc4ccc(OC(C)C)cc4)CC3)ncnc2cc1OCCCN1CCCCC1` the parasite growth, % of DMSO control [1] was 4.84%, the parasite growth remaining, % of DMSO control (lower = more inhibition) [2] was 8.31% and the parasite growth, % of control (lower = inhibition) [3] was 12%.

In the case of `O=C(O)c1cccc(-c2noc(-c3ccccc3F)n2)c1`, the max response [7] is reported as -7.05% (inactive), the parasite growth, % of DMSO control [1] is reported as 93.9% and the parasite growth remaining, % of DMSO control (lower = more inhibition) [2] is reported as 96.1%. The parasite growth, % of control (lower = inhibition) [3] was 41.6%.

With `Cc1ccc(C(=O)c2cc(O)c(O)c([N+](=O)[O-])c2)cc1` the max response [7] was 2.67% (inactive), the parasite growth, % of DMSO control [1] was 82.6% and the parasite growth remaining, % of DMSO control (lower = more inhibition) [2] was 93.6%. For the same compound, the parasite growth, % of control (lower = inhibition) [3] was 82.4%.
